Compound activity as filed in PubChem BioAssay.
Rows were chosen to be rich in hits. Some 3.9% of all compounds tested hit in one or more screens of this group.
HSF-1 act: increases HSF-1 driven luciferase reporter signal; NIH3T3-HGL HSF-1 luciferase reporter, MG132, 8 h; 100% = twice DMSO control signal; activation, % at 9 µM; 1.7% of 300,000 active; AID 504408;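 active = mean replicate activation of at least 50% with a set share of replicates each reaching 50%; inconclusive = only one of those two conditions met; inactive = mean below 50% and too few replicates reaching it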;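 also: 0% = median of the neutral control wells and 100% = twice that signal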
Wnt bcat act: Wnt/beta-catenin pathway activation. Wnt/beta-catenin reporter cell assay, activator, plate reader. activation, % at 9.35 µM. 1.2% of 300,000 active; in the data active = activation above about 30%, passing the limit was not always enough; inconclusive = no clear call, values can overlap the other calls;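 also: 0% = neutral control wells and 100% = positive control wells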
esBAF inh: inhibitors of esBAF chromatin remodeling in mouse ES cells. Bmi1-luciferase knock-in reporter, 24 h; 100% = twice the neutral-well signal. reporter increase, % at 12.5 µM. 2% of 350,000 active; in the data active = activation above about 40%; inconclusive = no clear call, values can overlap the other calls;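 also: 0% = median of the plate's neutral control wells and 100% = double that signal; a rise in the Bmi1 reporter signal indicates esBAF inhibition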
MITF act: increases MITF-driven TRPM1 promoter luciferase signal | SK-MEL-5 TRPM1-promoter luciferase, 24 h; % of positive control, neutral wells = 0 | activation, % at 12.5 µM | 0.75% of 300,000 active | AID 588334;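 active = mean activation of at least 80% with every replicate also reaching 80%; inconclusive = mean reaches 80% but some replicate falls short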;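 also: 0% = neutral control wells and 100% = parthenolide positive control wells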
HSF1 inhib: HSF1 inhibition | NIH3T3-HGL HSE-luciferase, MG132-induced, luminescence 8 h; active compounds read low | activity change, negative = inhibition, % at 7.5 µM (by protocol) | 0.77% of 300,000 active | AID 2098;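 active = more than half of replicate wells show activity change below -50%, luminescence cut by over half; inconclusive = some wells, but at most half, below -50%; inactive = no replicate well below -50%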;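 also: luciferase reports HSF-1 transcriptional activity via heat shock element; 0% = median of DMSO wells and -100% = zero luminescence signal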
* hit, by the source's call; u = inconclusive; x = no result given.

SMILES	HSF-1 act	Wnt bcat act	esBAF inh	MITF act	HSF1 inhib
O=c1oc(-c2cc3ccccc3o2)nc2sc3c(c12)CCCC3	u	15	53*	101*	26
CCOC(=O)c1nnn(CC(=O)NC(=O)Nc2cccc(CC)c2)c1C(=O)OCC	x	36*	-8	4	x
CC(C)NC(=O)N(C)C[C@@H]1Oc2cc(-c3ccncc3)ccc2S(=O)(=O)N([C@H](C)CO)C[C@@H]1C	x	x	3	x	x
COCc1c(C(=O)Nc2nc(C)cs2)oc2ccccc12	8	7	x	-11	4
CC(=O)Nc1ccc(CN2C(=O)C(CCc3ccccc3)ON=C2c2cnccn2)cc1 (stereo unspecified)	x	7	47*	x	x
C/C(Cl)=C/Cc1c(C)[nH]c2ccc(C)cc2c1=O	58*	11	25	x	24
O=C(C[C@H]1CC[C@H]2[C@@H](COC[C@@H](O)CN2C(=O)C2CCCC2)O1)NCc1ccncc1	x	x	-6	x	x
C[C@H](CO)N1C[C@H](C)[C@@H](CN(C)CC2CC2)OCCCC[C@H](C)Oc2ccc(NC(=O)c3ccncc3)cc2C1=O	x	x	-8	x	x
CCOC(=O)c1c(NC(=S)N2CCOCC2)sc2c1CCN(C(=O)OCC)C2	28	-3	x	x	33
CN(C)/C=C/C(=O)c1cnc(-c2ccc(Cl)cc2)s1	-15	13	x	55	-16
Cc1cccn2c(=O)c3cc(C(=O)N4CCCC(C)C4)sc3nc12 (stereo unspecified)	32	5	23	24	14
COc1ccc2oc(C(=O)NCCC(C)C)c(C)c2c1	31	-2	26	u	28
C[C@]12CC[C@@H]3c4cc(O)c(O)cc4CC[C@H]3[C@@H]1CC[C@@H]2O	85*	-7	4	3	55
CCOC(=O)CSc1nc2cc3c(cc2cc1C#N)OCO3	x	x	x	90*	x
C[C@H](CO)N1C[C@H](C)[C@H](CN(C)C(=O)c2cccnc2)Oc2cc(C3=CCCC3)ccc2S1(=O)=O	x	x	0	x	x
CC(C)NC[C@@H]1[C@H](c2ccc(C3=CCCCC3)cc2)[C@H](CO)N1C(=O)NC(C)C	x	x	-10	x	x
CCCCn1cnc2c(oc3nc4c(cc32)CCCC4)c1=O	53*	28	-41	x	12
COc1ccc(NC(=O)CSc2c3c(nc4ccccc24)CCCC3)c(OC)c1	70*	-11	-4	-12	63
Cc1cc(C)n2nc(SCN3C(=O)c4ccccc4C3=O)nc2n1	5	-4	0	84*	8
COCC(=O)Nc1nc2ccccc2s1	-2	19	19	18	4
O=C(COn1nnc2ccccc21)NCC1CCCCC1	25	36*	53*	x	20
C[C@@H]1CN([C@H](C)CO)C(=O)c2cc(NS(=O)(=O)c3ccccc3)ccc2O[C@@H]1CN(C)C(=O)Nc1ccc(C(F)(F)F)cc1	x	x	2	x	x
COc1ccc(C(=O)COC(=O)c2sccc2C)cc1OC	x	45*	91*	103*	x
O=C(COC(=O)C1CC1)Nc1ccc2c(c1)OCO2	31	47*	x	11	7
Fc1ccc(NC(=S)Nc2ccc(Cl)cc2)cc1	2	6	x	-3	16
SMILES	HSF-1 act	Wnt bcat act	esBAF inh	MITF act	HSF1 inhib
C[C@H](CO)N1C[C@H](C)[C@@H](CN(C)S(=O)(=O)c2ccccc2)Oc2c(NS(C)(=O)=O)cccc2C1=O	x	x	-6	x	x
O=C(N/N=C/c1ccc(Br)cc1)c1ccc(Br)o1	45	56*	x	103*	18
Cc1cc(C(=O)N2CCc3ccccc3C2)no1	7	1	-5	14	3
CCCCN1C(=O)/C(=C/C=C2\Oc3ccccc3N2CC)SC1=S	-15	-2	-4	13	4
O=C(NC1CCCC1)[C@@H]1[C@@H](CO)[C@@H]2Cn3c(cccc3=O)[C@H]1N2C(=O)CC1CC1	x	x	-3	x	x
COc1ccc(/C=N/NC(=O)c2ccccc2O)cc1Cn1cc(Cl)cn1	31	x	19	-6	10
CCCNC(=O)[C@@H]1[C@@H](CO)[C@@H]2Cn3c(ccc(-c4cccc(OC)c4)c3=O)[C@H]1N2CCC	x	x	-2	x	x
CC(C)CNS(=O)(=O)c1cc(C(=O)OCC(=O)N(C)C2CCS(=O)(=O)C2)c(Cl)cc1Cl (stereo unspecified)	15	53*	-9	-1	2
Cc1ccc2nc(Cc3ccc(N)cc3)[nH]c2c1	7	39*	44*	16	5
CSc1nc2nccc(/C=C\c3ccccc3)n2n1	56*	1	5	-23	36
CCSc1nnc(NC(=O)c2cccnc2Cl)s1	55*	14	22	x	18
CCOC(=O)c1c2c(n(Cc3ccccc3)c1C)C(=O)C(=O)c1ccccc1-2	99*	-6	x	-103	99*
CC1CCCN(C(=O)c2cc3c(=O)n4ccccc4nc3s2)C1 (stereo unspecified)	23	12	62*	22	6
O=C(NC1CC1)c1cc2c(s1)-c1ccccc1OC2	35	11	45*	20	25
O=C(CCc1nc2ccccc2c(=O)[nH]1)NCc1ccccn1	9	0	-1	2	1
Cc1ccc(NC(=S)NC(=O)c2cccs2)cc1F	x	3	81*	93*	x
O=C(NCCSc1ccccc1)c1ccccc1Cl	44	-4	x	56	22
CCOC(=O)c1sc(NC(=O)CCN2CCC(C)CC2)c(C(=O)OCC)c1C	233*	-1	x	6	191
CCSc1nc(-c2ccccc2)nc(C(Cl)Cl)n1	57*	-23	-76	-96	42
CCC(c1nnnn1CCc1ccccc1)N(Cc1ccco1)Cc1cc2cc(C)cc(C)c2[nH]c1=O (stereo unspecified)	58*	x	-10	-4	27
O=S1(=O)N=C(N2CCN(c3ccc(F)cc3)CC2)c2ccccc21	-3	x	46*	29	4
O=C(NCC[C@@H]1CC[C@H](NC(=O)c2ccc3c(c2)OCO3)[C@@H](CO)O1)Nc1ccc(Cl)cc1	x	x	25	x	x
CCCC(c1nnnn1CC(=O)OCC)N(Cc1cc2ccc(C)cc2[nH]c1=O)C1CCCC1 (stereo unspecified)	8	-1	7	-1	24
Cc1sc(NC(=O)CSC2=NCCS2)nc1-c1ccccc1	35	x	x	-7	6
CC(C)CCNC1c2ccccc2C(=O)N1Cc1ccccc1 (stereo unspecified)	54*	-2	-36	5	26
SMILES	HSF-1 act	Wnt bcat act	esBAF inh	MITF act	HSF1 inhib
Cn1c(NC(=O)/C=C/c2ccccc2)cc(=O)n(C)c1=O	29	61*	x	1	15
O=C(O)COCC(=O)N1CCN(c2cc(C(F)(F)F)nc3ccccc23)CC1	7	0	17	5	-7
O=C(/C=C/c1ccco1)NC(=S)Nc1cc(-c2nc3ccccc3s2)ccc1Cl	x	50*	x	-9	x
COc1ccc(O)c(C2=Nc3ccccc3N=C(c3cccs3)C2)c1	-72	3	x	-7	-63*
COC(=O)c1ccc(CSc2ncnc3c2oc2ccccc23)o1	113*	x	-1	-6	96
O=C(Nc1nnc(S(=O)(=O)Cc2ccc(F)cc2)s1)c1ccccc1F	28	-2	3	-11	4
CCc1ccn2cc(-c3cc(-c4ccccc4)no3)nc2c1	-74	-9	-82	x	-69*
C[C@H](CO)N1C[C@H](C)[C@H](CN(C)Cc2ccc(Cl)c(Cl)c2)Oc2ccc(NC(=O)CCC(F)(F)F)cc2C1=O	x	x	-1	x	x
